This is an account of results in PubChem BioAssay (NCI).

“And” between values parts separate entries of the source, which are not always exact repeats. Equal entries are not always repeated. The panel holds about 83,000 compounds, 20% with a hit somewhere; the sample as a whole holds those more often.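 The test compound was applied at a single concentration to cells in 96-well plates for 48 hours, and percent growth was recorded.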 A number with no mark means an inactive call. The source made the active and inactive calls. The calls were made as follows: active = growth percent below 10; inactive = the rest.

The test system of this assay is MDA-MB-468 breast. The assay is described as follows: NCI-60 one-dose screen, 48 h (100 = growth as untreated, 0 = no growth, -100 = all killed). The following applies: 10 µM unless noted.
As for `COc1ccc2cc(-c3nc4ccccc4s3)c(Cl)nc2c1OC`, the growth was 103%. The same measure for `NNc1ccc(S(N)(=O)=O)cc1`: 100%; for `COc1ccc(C2SCC(=O)N2NC(=O)c2ccc(NC(=O)c3ccccn3)cc2)cc1OC` (centres undefined): 104%; for `CC1(C)COB(OCC(C)(C)COB2OCC(C)(C)CO2)OC1`: 114%. The value for `COc1cc(C(=O)Nc2cc(OC)c3ccn(C)c3c2)cc2c1C[C@]1(C)CC[C@@H](O)C(C)(C)[C@H]1O2` was 8.94% (active); that for `CN(C)c1ccc2c(c1)/C(=N/O)c1ccccc1-2` was 76.9%. The value for `COc1ccc2c(c1)OC(N(C(C)=O)C(C)=O)=C(C#N)C2c1ccc(F)cc1` (centres undefined) was -36.1% (active); that for `N/C(=N\c1nc2ccc([N+](=O)[O-])cc2s1)C(Cl)(Cl)Cl` was 3.78% (active).

`CC(C)c1ccc2c(c1)CC[C@H]1[C@](C)(C(=O)OCC#CCN3CCCC3)CCC[C@]21C`: the growth is 52.4%. The value for `Cc1ccc(CCC(=O)Nc2ncc(Cc3cc(Cl)ccc3Cl)s2)o1` was 7.55% (active); that for `CCc1c(Nc2ccccc2C)nc(N)[nH]c1=O` was 105%. Consider `COC(=O)C(Br)(C(=O)OC)C(Br)C(Br)C(Br)c1ccccc1` (centres undefined), for which the growth was 7.49% (active).

On to `CC(C)(C)CC(N)=O`, for which the growth was 101%. The value for `C[C@H]1[C@H](C)CC[C@]2(C(=O)O)CC[C@]3(C)C(=CC[C@@H]4[C@@]5(C)C/C(=C/c6ccco6)C(=O)C(C)(C)[C@@H]5CC[C@]43C)[C@H]12` was -38% [100 µM] (active); that for `CN(C)CCNC(=O)c1cccc(-c2cnc3ccc(-c4ccc5c(c4)OCO5)nn23)c1` was 66.9%; that for `O=C(c1ccccc1)c1c(/C=C/c2ccc(Cl)cc2)nc2ccccc2c1/C=C/c1cccs1` was 94.3%. The same measure for `CCOC(=O)C1=C(COCCN)NC(C)=C(C(=O)OC)C1c1ccccc1Cl` (centres undefined): 17%; for `COc1cc2c3c(n(CCCCNCCCn4c5c(c6cc(OC)c(OC)cc6c4=O)C(=O)c4cc6c(cc4-5)OCO6)c(=O)c2cc1OC)-c1cc2c(cc1C3=O)OCO2`: 97.7%. The same measure for `CC1CCC2(C(=O)O)CCC3(C)C(=CCC4C5(C)CCC(O)C(C)(C)C5CCC43C)C2C1C` (centres undefined): 24.5%.

As to `Cc1ccc(-c2c(Br)c(OC(=O)CO[C@@H]3C[C@H](C)CC[C@H]3C(C)C)c(-c3ccc(C)cc3C)c(Br)c2OC(=O)CO[C@H]2C[C@@H](C)CC[C@@H]2C(C)C)c(C)c1`, the growth was 34.5%. The value for `CCN1CCN(C(=O)[C@]23CC[C@@H](C)[C@H](C)[C@@H]2C2=CC[C@@H]4[C@@]5(C)C/C(=C/c6ccncc6)C(=O)C(C)(C)[C@@H]5CC[C@@]4(C)[C@]2(C)CC3)CC1` was -1.64% (active); that for `COc1c2occc2c(OC)c2c(=O)c(-c3cc(-c4ccc(F)cc4)c(C#N)c(N)n3)c(C)oc12` was 26.4%. With `CC(C)=CCc1c2c(c(O)c3c1O[C@]14C(=C[C@@H]5C[C@H]1C(C)(C)O[C@@]4(C/C=C(/C)C(=O)O)C5=O)C3=O)CC(O)C(C)(C)O2` (some centres undefined), the growth was -55.7% (active). The same measure for `CCN(CC)CCOC(=O)c1cc(OCc2ccccc2)c(OCc2ccccc2)c(OCc2ccccc2)c1`: 44%; for `Cc1cc2nc(-c3ccccc3)c(-c3ccccc3)nc2cc1C`: 106%; for `O=c1ccc(N=Nc2ccccc2)ccc1Cl`: -51.2% (active). The same measure for `Clc1nc(N2CCC[N+]3(CC2)CC[N+]2(CCCNCC2)CC3)nc(N2CCC[N+]3(CC2)CC[N+]2(CCCNCC2)CC3)n1` (centres undefined): 65.8%; for `COc1cccc(-c2nn(-c3ccccc3)cc2-c2ccnc(N3CCN(C(=O)Nc4ccc(F)cc4)CC3)c2)c1`: 51.6%; for `O=C(/C(Cl)=N/O)c1ccc(-c2ccccc2)cc1`: 104%.

In the case of `Cn1cc(-c2cc(N)n3nc(-c4cn(C)c5ccc(F)cc45)cc3n2)c2cc(F)ccc21`, the growth is 12.3%. The value for `CCCCOc1ccc(Nc2cc(Cl)ccc2C(=O)O)cn1` was 99.6% and 103%; that for `Cc1ccnc(Nc2nc3ccccc3[nH]2)n1` was 119%. Turning to `C#Cc1cccc(NC(=O)c2ccccc2NC(=O)CCl)c1`, the growth is 76.1% [8.25 µM]. The value for `C[C@@H]1CC[C@@H]2[C@@H]1[C@H](OC(=O)/C=C/c1ccccc1)[C@]1(c3ccccc3)C[C@@H](OC(=O)CO)[C@@]2(C)O1` was 87.5%.
